Results: the supplement of paper PMC10121225
Where a name gives a salt, the structure may show the parent alone.

The compounds below were run on hN + hpA co-culture (H1 iNGN2 human neurons + human primary astrocytes) (assay: presynaptic density (SYNAPSIN1 puncta per MAP2 neurite area), Z-score vs DMSO controls; higher = more presynaptic puncta (synapse-promoting)). Details: 3 µM; 72 h.
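Further: immunostained co-cultures imaged by high-content microscopy, Z-score per plate against mean and SD of 0.1% DMSO wells, compounds added on differentiation day 18, analysed day 21.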

Compound | presynaptic density (Z-score)
COc1cc(Nc2ncc(F)c(Nc3ccc4c(n3)N(COP(=O)(O)O)C(=O)C(C)(C)O4)n2)cc(OC)c1OC [Fostamatinib (R788)] | 0.149
CN(C)C(=O)[C@H](O)[C@H](Cc1ccccc1)NC(=O)c1cc2cc(Cl)ccc2[nH]1 | -0.264
NC(=O)c1cnc(NC2CCCCC2N)nc1Nc1cccc(-n2nccn2)c1 (stereo not drawn) | -0.728
C[C@]12CC[C@@H]3c4ccc(O)cc4C[C@@H](CCCCCCCCC[S+]([O-])CCCC(F)(F)C(F)(F)F)[C@H]3[C@@H]1CC[C@@H]2O (stereo partly drawn) [Fulvestrant] | -0.41
Cc1nnc(C(=O)NC(C)(C)c2nc(C(=O)NCc3ccc(F)cc3)c(O)c(=O)n2C)o1 [Raltegravir (MK-0518)] | -0.683
NC(=O)c1ccc(I)c([N+](=O)[O-])c1 | -1.09
O=C(Nc1ccccc1Br)N[C@@H]1CCN(c2ccc(C(F)(F)F)cn2)C1 | -1.47
NC1(c2ccc(-c3nc4ccn5c(=O)[nH]nc5c4cc3-c3ccccc3)cc2)CCC1 | -1.01
C[C@H]1COC2(CCN(c3nc(=O)c4cc(C(F)(F)F)cc([N+](=O)[O-])c4s3)CC2)O1 (racemic) [BTZ043 Racemate] | 0.635
O=C1C(=O)N(Cc2ccc(Cl)c(Cl)c2)c2ccccc21 [1-[(3 4-Dichlorophenyl)methyl]-1H-indole-2 3-dione] | -0.359
CCOC(=O)c1ccc(N2NC(=O)C(=Cc3ccc([N+](=O)[O-])o3)C2=O)cc1 | 0.0787
COc1cc2nc(N3CCN(C(=O)C4COc5ccccc5O4)CC3)nc(N)c2cc1OC (stereo not drawn) [Doxazosin mesylate] | 0.0192
COc1ccc2cccc(CCNC(C)=O)c2c1 [Agomelatine] | -0.284
C[C@H]1COC2=C1C(=O)C(=O)c1c2ccc2c1CCCC2(C)C | 0.405
CN[C@@H](C)C(=O)N[C@H](C(=O)N1CCC[C@H]1C(=O)Nc1snnc1-c1ccccc1)C1CCCCC1 | -0.107
CC1(C)CCC(CN2CCN(c3ccc(C(=O)NS(=O)(=O)c4ccc(NCC5CCOCC5)c([N+](=O)[O-])c4)c(Oc4cnc5[nH]ccc5c4)c3)CC2)=C(c2ccc(Cl)cc2)C1 | -1.11
O=c1oc2cc(O)ccc2s1 | -0.113
COc1cccc(C=NCCN=Cc2cccc(OC)c2[O-])c1[O-].[Cl-].[Mn+3] | -0.63
CC(C)(C)NC(=O)[C@H]1CC[C@H]2[C@@H]3CC[C@H]4NC(=O)C=C[C@]4(C)[C@H]3CC[C@]12C [Finasteride] | -0.206

Compound | presynaptic density (Z-score)
O=C(NOCC1CC1)c1ccc(F)c(F)c1Nc1ccc(I)cc1Cl | -0.102
CN(C)CCCCC(=O)Nc1ccc(NC(=S)NC(=O)c2ccc(C(C)(C)C)cc2)cc1 [Tenovin-6] | -0.671
N#CC1(c2ccc(NC(=O)c3cccnc3NCc3ccncc3)cc2)CCCC1 [Apatinib] | -1.31
O=C(NOC[C@H](O)CO)c1ccc(F)c(F)c1Nc1ccc(I)cc1F | -0.369
C[C@@H](NCCCc1cccc(C(F)(F)F)c1)c1cccc2ccccc12 [Cinacalcet HCl] | -1.05
CNC(=O)c1ccccc1Nc1nc(Nc2ccc(N3CCOCC3)cc2OC)ncc1Cl | 0.092
NS(=O)(=O)C#Cc1ccccc1 [2-Phenylethynesulfonamide] | 0.148
O=C(NC[C@H]1CN(c2ccc(N3CCOCC3=O)cc2)C(=O)O1)c1ccc(Cl)s1 [Rivaroxaban] | -0.11
C=C[C@@]1(C)CC(=O)[C@]2(O)[C@@]3(C)[C@@H](O)CCC(C)(C)[C@@H]3[C@H](O)[C@H](OC(C)=O)[C@@]2(C)O1 [Forskolin] | 0.455
CC(C)c1ccc(NC(=O)Cn2cnc3c2c(=O)n(C)c(=O)n3C)cc1 | -0.215
Cc1c(Cl)cccc1Nc1ccccc1C(=O)O [Tolfenamic acid] | -0.187
CCCCCCCCCCCC1=C(O)C(=O)C=C(O)C1=O | -0.826
COc1ccc(-c2nc3cc(C4=NNC(=O)CC4C)ccc3[nH]2)cc1 (stereo not drawn) [Pimobendan] | -0.704
Cc1[nH]c(/C=C2\C(=O)Nc3ccc(S(=O)(=O)Cc4c(Cl)cccc4Cl)cc32)c(C)c1C(=O)N1CCC[C@@H]1CN1CCCC1 | -4.53
CCn1c(N)c(C(=O)NC)c(=O)c2ccc(C#CC(C)(O)COC)nc21 (stereo not drawn) | 0.325
C[C@@H](c1ncncc1F)[C@](O)(Cn1cncn1)c1ccc(F)cc1F | 0.265
CCc1c2c(nc3ccc(OC(=O)N4CCC(N5CCCCC5)CC4)cc13)-c1cc3c(c(=O)n1C2)COC(=O)[C@]3(O)CC [Irinotecan] | -0.725
CCN(CC)CCCC(C)Nc1nc(C)cc(Nc2ccc3nc(C)cc(N)c3c2)n1 (stereo not drawn) | -0.607
O=C1c2ccccc2-c2n[nH]c3cccc1c23 [Anthra[1-9-cd]pyrazol-6(2H)-one] | 0.183
